Compound activity deposited in PubChem BioAssay by National Center for Advancing Translational Sciences (NCATS).
Most compounds without a hit are left out; they make up all but 19% or so of the library.
HepG2 tox – qHTS for Inhibitors of TGF-b: Cytotox Counterscreen | HepG2 CAGA-GFP viability, ATP luminescence, 18 h | Potency, µM (highest dose often 46.1 µM), without a hit: at the highest dose activity change, negative = cytotoxicity, hits mostly cytotoxic | 0.76% of 410,000 active | AID 588856, 2011; further: potency means the concentration at half of the fitted maximal effect
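HepG2 CAGA-GFP cells (1000/well, DMEM with 1% FBS) received compound, then TGF-beta at 500 pg/mL final, and were incubated 18 hours at 37 degrees C. Viability was read by CellTiter-Glo luminescence. Media-only wells were set as complete cell-killing and DMSO as no toxicity.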
IL-1B inflam inh – qHTS for Inhibitors of Inflammasome Signaling: IL-1-beta AlphaLISA Primary Screen; THP-1 LPS/ATP IL-1B secretion, AlphaLISA, 16 h; stronger effect = lower value; activity change, % at 57.5 µM; 4.7% of 360,000 active; AID 743279, 2014; in the data active means activity change below about -50%; inconclusive means mostly about -30% to -49%; further: on the % scale 0 is the no-effect control and ±100 the full control effect
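THP-1 cells pretreated 1 hr with compounds (up to 57.5 uM final), then stimulated with LPS (250 ng/mL final) plus ATP (1.25 mM final); secreted IL-1B measured by AlphaLISA after 16 hr, decreased signal indicating inhibition.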
DT40 TDP1 no CPT – qHTS for Inhibitors of human tyrosyl-DNA phosphodiesterase 1 (TDP1): qHTS in cells in absence of CPT; DT40 Tdp1-/- hTDP1 cells, no CPT, ATP luminescence, 48 h; Potency, µM (highest dose often 46.2 µM), inactives show top-dose activity change, negative = growth inhibition, usual class: inhibitors; 15% of 420,000 active; AID 686978, 2013; further: potency means the concentration at half of the fitted maximal effect; on the % scale 0 is the no-effect control and ±100 the full control effect; nearly all actives have a fitted effect of over 55% in size
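Growth kinetics read by CellTiter-Glo luminescence after ≥48 hr at 37 °C. Cells: DT40 Tdp1-/- stably carrying human TDP1, 400 per well, compound exposure in the absence of CPT (DMSO vehicle).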
TGFb SMAD3 inh – qHTS for Inhibitors of TGF-b; HepG2 CAGA-GFP TGF-b/SMAD3 reporter, GFP fluorescence, 18 h; TGF-beta stimulated, 500 pg/mL final; Potency, µM (series often up to 46.1 µM), without a hit: top-dose activity, negative = inhibition, hits mostly inhibitors; 1.2% of 410,000 active; further: potency means the concentration at half of the fitted maximal effect; on the % scale 0 is the no-effect control and ±100 the full control effect; nearly all actives have a fitted effect of over 65% in size
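Inhibition of TGF-beta-driven CAGA-GFP reporter expression in HEPG2 cells is measured by cellular GFP fluorescence after 18 h stimulation with 500 pg/mL recombinant TGF-beta in 1% FBS medium at 37 degrees C.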
DT40 TDP1 CPT – qHTS for Inhibitors of human tyrosyl-DNA phosphodiesterase 1 (TDP1): qHTS in cells in presence of CPT. chicken DT40 Tdp1-/-;hTDP1 cells + 20 nM CPT, ATP luminescence, 48 h. Potency, µM (series often up to 46.2 µM), for the others: at the top dose activity change, negative = growth inhibition, usual class: inhibitors. 12% of 420,000 active; further: potency means the concentration at half of the fitted maximal effect; on the % scale 0 is the no-effect control and ±100 the full control effect; nearly all actives have a fitted effect of over 55% in size
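Chicken DT40 Tdp1-/- cells stably complemented with human TDP1 were seeded at 400 cells/well in medium containing 20 nM camptothecin, exposed to pin-transferred compounds, and grown at 37 °C for at least 48 hr. Viability was read as ATP luminescence.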
ASM inhibitor – Inhibitors of Secretory Acid Sphingomyelinase (S-ASM): qHTS; Sphingomyelin phosphodiesterase (Homo sapiens), P17405; placental ASM, HMU-PC fluorogenic substrate, 60 min; Potency, µM (top dose mostly 57.5 µM), without a hit: top-dose activity change, negative = inhibition, usual class: inhibitors; 0.006% of 340,000 active; further: potency means the concentration at half of the fitted maximal effect
Target sequence (P17405 47-631 limits assumed): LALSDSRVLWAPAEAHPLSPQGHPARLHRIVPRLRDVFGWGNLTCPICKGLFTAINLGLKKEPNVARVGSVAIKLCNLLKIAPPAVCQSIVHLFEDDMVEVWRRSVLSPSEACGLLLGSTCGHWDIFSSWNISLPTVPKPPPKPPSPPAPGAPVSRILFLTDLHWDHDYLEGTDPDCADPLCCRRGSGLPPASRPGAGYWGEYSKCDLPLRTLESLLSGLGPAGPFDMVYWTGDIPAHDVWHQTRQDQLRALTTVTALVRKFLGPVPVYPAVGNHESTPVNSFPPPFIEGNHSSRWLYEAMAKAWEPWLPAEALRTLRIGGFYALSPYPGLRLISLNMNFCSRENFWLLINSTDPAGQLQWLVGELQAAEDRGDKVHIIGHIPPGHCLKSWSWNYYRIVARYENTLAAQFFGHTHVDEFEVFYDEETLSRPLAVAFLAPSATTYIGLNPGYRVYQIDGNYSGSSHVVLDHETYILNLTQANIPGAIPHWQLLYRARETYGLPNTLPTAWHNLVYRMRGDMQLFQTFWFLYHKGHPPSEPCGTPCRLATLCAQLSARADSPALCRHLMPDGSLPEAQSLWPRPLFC
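Human placenta-derived ASM enzyme was preincubated with compound for 10 minutes at room temperature, then given fluorogenic substrate HMU-PC0 (9 uM final) for 60 minutes at 37 °C; a pH 10 stop preceded fluorescence reading at Ex 386/Em 447 nm.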
* = called active by the depositor; u = inconclusive; x = no result given. Unless noted, the call rests on the fitted dose curve; in most records, active means well fitted curve in the direction sought with a large enough effect; inconclusive means small, poorly fitted or top-dose-only effect, or another doubt; inactive means no such curve, though single readings can be large; an effect the other way counts as inactive or inconclusive.

SMILES	HepG2 tox	IL-1B inflam inh	DT40 TDP1 no CPT	TGFb SMAD3 inh	DT40 TDP1 CPT	ASM inhibitor
Cc1ccc(S(=O)(=O)N(C)Cc2ccc(C(=O)NN=C(CC(C)C)CC(C)C)cc2)cc1	-14%	-27	23µM*	-12%	u	-1%
Nc1nnc(SCC(=O)c2ccco2)s1	-9%	11	-6%	-14%	-4%	2%
O=C(CSc1ccc(Cl)cc1)NC(=O)NCc1ccco1	5%	-83*	u	12%	16µM*	-4%
O=C(CN1C(=O)NC2(CCCCC2)C1=O)Nc1cccc(Cl)c1Cl	-18%	5	u	-18%	-23%	0%
O=S(=O)(c1ccccc1)N1CCC2(CCCN(c3ccccn3)C2)CC1	x	x	21µM*	x	u	x
C=CCn1c(SCC(=O)c2[nH]c(C)c(C(=O)OC)c2C)nc2scc(-c3ccc(OC)c(OC)c3)c2c1=O	-31%	7	8.2µM*	3%	16µM*	-2%
Cc1ccnn1-c1ccc(C(=O)NCc2ccccc2CN2CCOCC2)cc1	0%	-17	18µM*	11%	21µM*	2%
Fc1ccc(CCn2c(Cn3c(-c4cnccn4)nc4ccccc43)nc3ccccc32)cc1	x	-26	-48%	x	-42%	x
Cn1c(=O)c2c(-c3ccc(Br)cc3)n(CCc3ccccc3)cc2n(C)c1=O	-54%	x	u	10µM*	15µM*	x
COc1cccc(NC(=O)Nc2ccc3c(c2)N(C)C(=O)CS3)c1	-50%	u	21µM*	-8%	u	-7%
COc1ccccc1CCC(=O)N1CCC(n2nccc2NC(=O)C2CCOC2)CC1 (stereo unspecified)	-81%	0	11%	-12%	-1%	4%
COc1ccccc1NC(=O)N1c2ccccc2Sc2ccccc21	4%	x	15µM*	u	15µM*	x
CCOc1ccc(CNC(=O)CCCn2c(=O)c3cccn3c3ccc(F)cc32)cc1	2%	x	12µM*	-19%	u	x
CC(C)(C)OC(=O)C1=CC[C@@H](c2ccc(Cl)c(Cl)c2)N(S(=O)(=O)c2ccc(F)cc2)[C@H]1c1cccc(F)c1	-25%	3	15µM*	2%	u	x
COc1ccc(-c2nnc(-c3ccc(N)cc3)o2)cc1	-15%	-18	-16%	-17%	-1%	107%
Cc1ccc(C2CC(=O)N3CN(Cc4ccco4)CSC3=C2C#N)cc1 (stereo unspecified)	1%	18	-13%	10%	-20%	-6%
Cc1c(C(=O)NCCc2ccncc2)cnn1-c1nccc(-c2ccccc2C(F)(F)F)n1	x	x	-57%	x	u	x
CCOc1ccc(CCN2C(=O)C(=O)N([C@@H](Cc3ccccc3)CN3CCC[C@H]3CN3C(=O)C(=O)NC[C@@H]3Cc3ccc(O)cc3)C[C@@H]2CC(C)C)cc1	x	-14	u	x	u	x
Cc1cc(Nc2sc(C(=O)c3ccc(F)cc3)c(N)c2C(=O)Nc2ccc(F)cc2)ccc1Cl	-58%	x	3.7µM*	u	12µM*	x
CC/C(=C\C(=O)c1ccncc1)Nc1ccc(O)cc1	-14%	u	21µM*	u	u	1%
COc1ccc(CC(=O)N(c2ccccc2)c2nc(C)cs2)cc1	0%	u	13µM*	-25%	18µM*	-5%
Cc1ccc(-c2nc3sc(CCNC(=O)c4ccc(C)c(C)c4)c(C)n3n2)cc1	-23%	x	-27%	-26%	1%	x
Cc1ccc(N2CC(C(=O)NCc3nnnn3-c3ccc(C)c(C)c3)CC2=O)cc1C (stereo unspecified)	8%	x	u	u	-26%	x
O=c1c2c3nc4ccccc4nc3n(CCN3CCOCC3)c2ncn1CCN1CCOCC1	13%	u	-27%	16%	-21%	157%
COc1ccc(NC(=O)C(C)N2C(=O)c3ccccc3C2=O)c(OC)c1 (stereo unspecified)	30%	-18	-22%	-17%	4%	2%
SMILES	HepG2 tox	IL-1B inflam inh	DT40 TDP1 no CPT	TGFb SMAD3 inh	DT40 TDP1 CPT	ASM inhibitor
CC1=CC(C)(C)Nc2ccc(OC(=O)c3cccnc3)cc21	13µM*	-98*	4.6µM*	-6%	2.9µM*	0%
Cc1ccnc2ccc3ccccc3c12	1%	x	u	-17%	u	x
COc1ccc(NC(=O)/C=C2\SC(=O)NC2=O)cc1	-21%	-51*	13%	-6%	12%	-2%
COc1ccc(NS(=O)(=O)c2ccc3[nH]c4c(c3c2)CCCC4)cc1OC	-26%	x	15µM*	u	13µM*	x
Nc1nc(N)c2cc(Sc3cccc(C(F)(F)F)c3)ccc2n1	-116%	u	1.3µM*	u	9.2µM*	x
COc1ccccc1OCCNC(=O)c1cccc(S(=O)(=O)N2CCN(Cc3ccccc3)CC2)c1	-3%	-23	u	u	18µM*	-1%
CC(C)CCNC(=O)c1ccc2c(c1)N(Cc1ccccc1F)C(=O)c1ccccc1S2=O (stereo unspecified)	-2%	x	21µM*	-3%	u	x
CCOc1ccccc1NS(=O)(=O)c1ccc2c(c1)CC(C)N2C(=O)C1CCC1 (stereo unspecified)	-24%	x	15µM*	u	23µM*	x
CC(=O)c1ccc(OCCCC(=O)Nc2cc(S(=O)(=O)N(C)C)ccc2C)cc1	-14%	10	-21%	0%	-12%	-1%
